# This is one part of a sample in which hits are shown more often than they occur.
# HT1080-NT tox: kills 2HG-producing HT-1080-NT fibrosarcoma cells; AID 686970; HT-1080-NT fibrosarcoma viability, CellTiter-Glo ATP luminescence, 48 h; hit rate 1.6% among 360,000; Potency, µM (top dose mostly 46.1 µM), inactives show at the top dose activity, negative = less viability, actives largely listed as cytotoxic;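 note: NT is the 2HG producing partner of a matched IDH1 knockdown line; potency is the fitted concentration of half-maximal effect; 0% = DMSO-treated cells and -100% = media-only wells without cells; nearly all actives have a fitted effect of over 55% in size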
#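 Toxicity toward the 2HG-producing NT line was scored as %Activity, normalised to DMSO and no-cell wells, from CellTiter-Glo luminescence after 48 hours' treatment.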
# TDP1 cell CPT: DT40-hTDP1 cell growth loss with CPT | hit rate 12% among 420,000 | chicken DT40 Tdp1-/-;hTDP1 cells + 20 nM CPT, ATP luminescence, 48 h | Potency, µM (doses to about 46.2 µM), without a hit: top-dose activity change, negative = growth inhibition, hits mostly inhibitors | AID 686979; note: potency is the fitted concentration of half-maximal effect; nearly all actives have a fitted effect of over 55% in size
#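 Chicken DT40 Tdp1-/- cells stably complemented with human TDP1 were seeded at 400 cells/well in medium containing 20 nM camptothecin, exposed to pin-transferred compounds, and grown at 37 °C for at least 48 hr. Viability was read as ATP luminescence.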
# 12-LOX inh: blocks human arachidonate 12S-lipoxygenase | P18054 | purified 12hLO, xylenol orange hydroperoxide absorbance | Potency, µM (titrated, usually from 108 µM), without a hit: at the highest dose activity change, negative = inhibition, usual class: inhibitors | hit rate 1.1% among 580,000 | AID 1671190; note: potency is the fitted concentration of half-maximal effect
# Target sequence (P18054 whole entry, looked up): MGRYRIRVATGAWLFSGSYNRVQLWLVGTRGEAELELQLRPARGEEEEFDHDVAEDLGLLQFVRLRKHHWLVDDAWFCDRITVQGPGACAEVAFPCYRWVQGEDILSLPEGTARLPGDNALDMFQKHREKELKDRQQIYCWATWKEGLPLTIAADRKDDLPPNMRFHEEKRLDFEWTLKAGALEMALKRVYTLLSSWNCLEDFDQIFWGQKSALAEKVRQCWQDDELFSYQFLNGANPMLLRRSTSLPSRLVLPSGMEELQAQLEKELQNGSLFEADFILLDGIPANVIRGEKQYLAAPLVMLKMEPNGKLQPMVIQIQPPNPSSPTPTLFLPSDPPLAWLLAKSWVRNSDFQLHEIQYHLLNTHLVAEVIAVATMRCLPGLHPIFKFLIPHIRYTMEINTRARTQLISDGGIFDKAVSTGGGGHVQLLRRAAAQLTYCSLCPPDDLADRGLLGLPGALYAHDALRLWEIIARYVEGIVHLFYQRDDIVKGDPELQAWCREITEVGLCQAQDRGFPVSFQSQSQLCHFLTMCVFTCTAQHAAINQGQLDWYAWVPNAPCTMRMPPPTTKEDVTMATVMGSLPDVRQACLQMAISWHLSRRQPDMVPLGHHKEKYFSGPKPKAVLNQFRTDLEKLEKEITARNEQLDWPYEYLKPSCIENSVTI
#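 Purified human 12hLO (150 nM final) in 25 mM Hepes, 0.01% Triton X-100, pH 7.0 was preincubated 15 min at room temperature with compound. Then 40 uM arachidonic acid was added, 30 min. Hydroperoxide was read by Fe-XO absorbance ratio 573/405 nm.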
# IL-1B inflam inh: blocks inflammasome-driven IL-1 beta release; THP-1 LPS/ATP IL-1B secretion, AlphaLISA, 16 h; hits give low values; hit rate 4.7% among 360,000; activity change, % at 57.5 µM; in the data active = activity change below about -50%; inconclusive = mostly about -30% to -49%
#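 Secreted IL-1B measured by AlphaLISA bead assay after 16 h compound exposure of THP-1 cells; compounds (final up to 57.5 uM) added 1 h before LPS (250 ng/mL) and ATP (1.25 mM) stimulation; lower signal means less secretion.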
# HT1080 IDH1KD tx: toxicity to HT-1080 IDH1 knockdown cells (counter line); hit rate 2% among 360,000; Potency, µM (titrated, usually from 46.1 µM), for inactives: at the top dose activity, negative = toxicity, actives largely listed as cytotoxic; HT-1080 IDH1 knockdown viability, ATP luminescence, 48 h;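 note: potency is the fitted concentration of half-maximal effect; 0% = DMSO wells and -100% = cell-free medium wells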
#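 HT-1080-IDH1KD cells (IDH1 knocked down), 750/well in RPMI with 5% FBS, treated with compound 48 h at 37 degrees C. Viability by CellTiter-Glo luminescence, normalised to DMSO and no-cell wells; concentration-response curves classed.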
# TDP1 cell noCPT: qHTS for Inhibitors of human tyrosyl-DNA phosphodiesterase 1 (TDP1): qHTS in cells in absence of CPT | DT40 Tdp1-/- hTDP1 cells, no CPT, ATP luminescence, 48 h | AID 686978, 2013 | hit rate 15% among 420,000 | Potency, µM (series often up to 46.2 µM), for inactives: top-dose activity change, negative = growth inhibition, most hits filed as inhibitors; note: potency is the fitted concentration of half-maximal effect; nearly all actives have a fitted effect of over 55% in size
#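 Growth kinetics read by CellTiter-Glo luminescence after ≥48 hr at 37 °C. Cells: DT40 Tdp1-/- stably carrying human TDP1, 400 per well, compound exposure in the absence of CPT (DMSO vehicle).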
# Starred values were filed as active, the others as inactive; u = inconclusive; x = no result given; [ ] = dose if it differs, or a comment. Unless noted, calls come from the whole dose curve; as a rule, active = well fitted curve in the direction sought with a large enough effect; inconclusive = small, poorly fitted or top-dose-only effect, or another doubt; inactive = no such curve, though single readings can be large; an effect the other way counts as inactive or inconclusive. Unless noted, % is set by controls: 0 for no effect and ±100 for the full control effect.
SMILES,HT1080-NT tox,TDP1 cell CPT,12-LOX inh,IL-1B inflam inh,HT1080 IDH1KD tx,TDP1 cell noCPT
CC(C)n1c(O)c(N=NC(=O)CNC(=O)CCc2ccccc2)c2ccccc21,0%,5%,0%,-1,13%,u
O=C(Nc1ccc(N2CCOCC2)cc1)c1ccc([N+](=O)[O-])o1,7.3µM*,5.2µM*,9%,-96*,5.2µM*,12µM*
COc1ccccc1C(=O)NC(=O)COC(=O)Cc1ccccc1[N+](=O)[O-],5%,u,5%,16,18%,u
CC(C)Oc1ccccc1OC1(C)CCN(Cc2ccc(OC(F)(F)F)cc2)C1 (configuration not stated),-8%,u,-6%,23,4%,u
O=C(O)Cn1ccc2cc(OCc3cccc(-c4ccc(F)cc4F)c3)cnc21,x,x,35µM*,x,x,x
Cc1cc2nc(-c3ccc(OCc4ccccc4C)cc3)cc(C(F)(F)F)n2n1,x,u,-20%,x,x,16µM*
Cc1ccc(C)c(S(=O)(=O)NCc2ccc(C(=O)N3CCCCC3C)cc2)c1 (configuration not stated),-8%[9.24 µM],u,26%,-10,-1%,23µM*
O=C(c1ccc2oc(CCCc3ccccc3)nc2c1)N1CCCC1,8%,16µM*,145%,-4,9%,u
Cc1cc2c(cc1C)CSC(c1ccc3ccccc3c1O)SC2,u,-17%,0%,19,u,u
Cc1cc(C([O-])=C(C(=S)Nc2ccc(F)cc2)[n+]2ccccc2)c(C)n1-c1ccc(F)cc1,-1%,26µM*,u,-19,-2%,21µM*
CC(C)CN(CC(C)C)c1ccc(/C=N/n2cnnc2)cc1[N+](=O)[O-],-14%,u,u,-55*,-1%,u
CCNc1c(NC(=O)NCC2CCCO2)c(=O)oc2ccccc12 (configuration not stated),x,x,-24%,x,x,x
CN(c1ccccc1)S(=O)(=O)c1ccc(Cl)c(C(=O)Nc2nc3ccccc3[nH]2)c1,-21%,15µM*,5%,u,u,15µM*
Cc1ccc(S(=O)(=O)/N=C2\C=C(Nc3cccc(C(=O)O)c3)C(=O)c3ccccc32)cc1,23µM*,u,-17%,-93*,21µM*,u
O=C1NCC2(CCN(Cc3cccnc3)CC2)Oc2ccccc21,x,x,3%[6.33 µM],x,x,x
O=C(O)c1ccc(N/N=C/c2ccc(-c3cccc(Cl)c3)o2)cc1,10µM*,u,8%,-13,16µM*,-11%
COc1ccc(S(=O)(=O)NCC2CCC(C(=O)NCC(=O)NCc3ccccn3)CC2)cc1 (configuration not stated),x,x,10%,x,x,x
COc1ccccc1CNC(=O)Cc1c(C)c2ccc(O)cc2oc1=O,x,x,3%,x,x,x
O=C(NCCc1ccc(F)cc1)Nc1ccc2c(c1)OCO2,-1%,18µM*,-5%,u,7%,u
O=C(c1ccccc1NS(=O)(=O)c1ccc([N+](=O)[O-])cc1[N+](=O)[O-])N1O[C@@H]2C=C[C@H]1C2,-2%,9.2µM*,-16%,-72*,-2%,9.2µM*
O=C1NC(=S)N/C1=C/c1cccc([N+](=O)[O-])c1,-27%,21%,-3%,-9,-3%,-7%
O=C(Cc1ccccc1)N1CCC2(CC(c3cccnc3)=NO2)C1 (configuration not stated),x,x,1%[6.33 µM],x,x,x
COc1cccc(-c2cccc(COc3cnc4c(ccn4CC(=O)O)c3)c2)c1F,x,x,50µM*,x,x,x
CC(=O)N(Cc1cc2cccc(C)c2[nH]c1=O)C(C)(C)C,x,x,33%,x,x,x
COc1nc(NCCc2ccc(OC)c(OC)c2)nc(Nc2ccccc2)n1,-2%,15µM*,u,-81*,-5%,u
SMILES,HT1080-NT tox,TDP1 cell CPT,12-LOX inh,IL-1B inflam inh,HT1080 IDH1KD tx,TDP1 cell noCPT
O=C(/C=C/c1c(Cl)cccc1Cl)n1cccn1,u,u,12%,-52*,u,16µM*
CCCCSc1oc(-c2ccco2)nc1S(=O)(=O)c1ccccc1,-1%,u,u,u,-11%,u
CCSc1nnc(NC(=O)CSc2nc3c(c(=O)n2C)SC(C)C3)s1 (configuration not stated),20%,15µM*,-18%,16,1%,11µM*
Nc1nc(-c2ccc(Cl)cc2)nn1C(=O)c1ccc(Cl)cc1,x,x,0%,x,x,x
Cc1ccccc1CN1C2=NCCCN2c2ccccc21,-6%,18µM*,1%,-16,-27%,18µM*
O=C(CCCl)Nc1ccc2c(c1)CCC2,x,x,11%,x,x,x
O=C(NCC(c1ccco1)N1CCc2ccccc21)c1ccccc1 (configuration not stated),-24%,u,u,-17,-15%,u
O=C(NC[C@H]1OC[C@@H](NCc2cnc[nH]2)[C@@H]1O)C1CCCC1,x,x,0%[176 µM],x,x,x
CCOC(=O)C1CCN(C(=O)COC(=O)C23CC4CC(CC(C4)C2)C3)CC1,-4%,u,13%,0,0%,u
COc1ccc(OCCN2CCN(C(=O)CNC(=O)c3ccc(N4CCCC4=O)cc3)CC2)cc1,x,x,-1%,x,x,x
Cc1sc(NC(=O)c2ccco2)c(C(c2cccnc2)N2CCN(c3ccc(F)cc3)CC2)c1C (configuration not stated),u,1.8µM*,u,u,u,5.8µM*
Cc1ccc([C@H]2C[C@@H](n3cc(-c4ccc(F)cc4)nn3)[C@H](O)CN2C(=O)c2cccs2)cc1,-19%,18µM*,u,-6,-10%,15µM*
O=C(CSc1nnc(-c2cccs2)n1-c1ccccc1)c1ccc2c(c1)OCCO2,5%,-19%,6%,-3,8%,-22%
O=C(CCCCCN1C(=O)c2cccc3cccc(c23)C1=O)NCCCO,3%,26%,0%,-7,-1%,-4%
CCOc1ccc(NC(=O)CC2C(=O)N(c3cccc(C)c3)C(=O)N2CCC2=CCCCC2)cc1 (configuration not stated),x,u,u,x,x,23µM*
CCOc1ccc(-n2c(SCc3ccc(C(=O)OC)o3)nc3c([nH]c4ccccc43)c2=O)cc1,x,23µM*,-10%,x,x,u
CNC(=O)[C@H]1C[C@H](Oc2ccccc2)CN1C(=O)Nc1cccc(F)c1,x,x,4%,x,x,x
Cc1ccc(NC(=O)C2CC(=O)N(C(C)C)C2)cc1C (configuration not stated),15%,-15%,0%,-65*,4%,-17%
COc1ccc([N+](=O)[O-])c2cccnc12,x,x,2%,x,x,x
O=C(NCCOc1ccccc1)c1cnc2c(c1)N(C(=O)Cc1ccc(O)cc1)CCC2,x,x,19%[176 µM],x,x,x
O=C1N/C(=C\c2ccc(O)cc2)C(=O)c2ccccc21,u,3.2µM*,x,-4,18µM*,7.1µM*
CC1CCCCN1C(=O)CN1CCC(c2cc3ccccc3[nH]2)CC1 (configuration not stated),x,x,0%,x,x,x
CC(C)(C)c1ccc(S(=O)(=O)/C=C/C#N)cc1,x,0.79µM*,x,x,x,0.56µM*

# Screening data deposited in PubChem by National Center for Advancing Translational Sciences (NCATS).
